For eight molecules, outcome and AC50 results are on record in PubChem BioAssay (EPA / NIEHS).

Values joined by “and” are separate entries in the source; they are usually repeats but may differ in a detail not shown here. Equal values may be shown once. Results filed as inconclusive are left out. Some structures have more than one record in an assay (separate samples or runs), and their calls can disagree. Active and inactive are the calls of the source. How the source made its calls, unless noted: active means hit-call score of the fitted dose curve at least 0.9, where 1 is the maximum; inactive means score below 0.9.

Assay [1] has as its target human RAR-related Orphan Receptor gamma (RORg), RORC (gene 6097) (UniProt P51449). The assay can be described thus: ATG_RORg_TRANS: Attagene TRANS-FACTORIAL HepG2 Assay for human RAR-related Orphan Receptor gamma (RORg) (AID 2283011; active means hit-call score of the fitted dose curve at least 0.9, where 1 is the maximum). A digest of the protocol:
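Transient MRTU transfection of HepG2 (TRANS format, exogenous NR-Gal4 chimera). 24 h dosing. Total RNA → oligo(dT) RT → PCR → 6-FAM labelling → HpaI cut → CE. Gain vs DMSO.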

The target of assay [2] is human Thyroid Receptor alpha (THRa1), THRA (gene 7067) (UniProt P10827). Briefly: ATG_THRa1_TRANS: Attagene TRANS-FACTORIAL HepG2 Assay for human Thyroid Receptor alpha (THRa1) (AID 2283014; active means hit-call score of the fitted dose curve at least 0.9, where 1 is the maximum). In a few lines: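 Transient HepG2 transfection, NR-Gal4 chimera driving GAL4-UAS reporters; 24 h compound exposure; total RNA, oligo(dT) RT, PCR, fluorescent primer extension, capillary electrophoresis. Upward direction vs DMSO control.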
Sequence of human Thyroid Receptor alpha (THRa1), THRA (gene 7067) (P10827 whole entry, looked up, the tested form may be a part): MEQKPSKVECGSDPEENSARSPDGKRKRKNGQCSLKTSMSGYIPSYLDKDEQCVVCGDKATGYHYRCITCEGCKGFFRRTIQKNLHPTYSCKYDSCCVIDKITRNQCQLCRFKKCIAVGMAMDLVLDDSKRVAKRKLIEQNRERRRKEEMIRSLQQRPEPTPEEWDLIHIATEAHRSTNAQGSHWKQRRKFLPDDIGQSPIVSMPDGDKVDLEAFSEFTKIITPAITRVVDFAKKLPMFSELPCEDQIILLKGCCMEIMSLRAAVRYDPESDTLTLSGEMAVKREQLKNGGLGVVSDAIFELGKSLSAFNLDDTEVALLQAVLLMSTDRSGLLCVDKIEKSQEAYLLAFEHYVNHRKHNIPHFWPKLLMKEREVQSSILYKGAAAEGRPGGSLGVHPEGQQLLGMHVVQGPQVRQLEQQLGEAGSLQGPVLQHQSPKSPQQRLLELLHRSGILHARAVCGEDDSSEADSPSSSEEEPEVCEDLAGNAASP

For assay [3], the target named is Estrogen receptor (Homo sapiens) (UniProt P03372). Briefly: ATG_ERa_TRANS: Attagene TRANS-FACTORIAL HepG2 Assay for human Estrogen Receptor alpha (ERa) (AID 2282970; active means hit-call score of the fitted dose curve at least 0.9, where 1 is the maximum). The settings on record: HepG2 Attagene TRANS ERa GAL4 reporter, mRNA. In a few lines: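 After 24 h of compound treatment, RNA from HepG2 cells bearing transfected GAL4-UAS reporter constructs is converted to cDNA, amplified and fluorescently labelled. Capillary electrophoresis resolves the ERa-linked reporter; DMSO serves as negative control.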
Sequence of Estrogen receptor (Homo sapiens) (P03372 whole entry, looked up, the tested form may be a part): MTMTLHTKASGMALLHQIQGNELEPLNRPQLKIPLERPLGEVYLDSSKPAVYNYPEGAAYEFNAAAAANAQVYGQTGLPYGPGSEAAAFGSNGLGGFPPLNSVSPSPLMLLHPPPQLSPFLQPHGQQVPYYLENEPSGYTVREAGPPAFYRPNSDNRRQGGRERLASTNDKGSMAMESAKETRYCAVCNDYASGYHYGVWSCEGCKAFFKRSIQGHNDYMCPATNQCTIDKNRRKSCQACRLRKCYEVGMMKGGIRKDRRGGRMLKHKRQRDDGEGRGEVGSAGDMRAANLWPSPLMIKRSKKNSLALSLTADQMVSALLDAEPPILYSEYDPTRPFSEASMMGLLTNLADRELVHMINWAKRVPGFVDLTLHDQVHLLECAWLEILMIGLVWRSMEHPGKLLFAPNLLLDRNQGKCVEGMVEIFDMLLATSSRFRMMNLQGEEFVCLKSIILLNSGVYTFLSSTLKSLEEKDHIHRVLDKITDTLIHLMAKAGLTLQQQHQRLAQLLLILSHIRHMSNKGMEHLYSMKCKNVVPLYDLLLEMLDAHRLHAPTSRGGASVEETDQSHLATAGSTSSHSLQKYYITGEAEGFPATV

Assay [4] is described as follows: BSK_3C_Vis: BioMAP Diversity Plus: 3C Assay for Morphology Visualization (AID 2283025).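 Further: fitted both ways so gain or loss versus DMSO counts.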 The following applies: primary human endothelial cells (HUVEC). In a few lines:
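Human umbilical vein endothelial cells in the 3C system were imaged by light microscopy 24 h after chemical dosing to record cell morphology. Activity was fitted bidirectionally against DMSO as negative control and baseline; the endpoint serves as a background control.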

Read-out in assay [5]: Transforming growth factor beta 1 (TGFb1), TGFB1 (gene 7040)
The assay can be described thus: BSK_BE3C_TGFb1: BioMAP Diversity Plus: BE3C Assay for Transforming growth factor beta 1 (TGFb1) Biomarker Activity (AID 2283036). The following applies: primary human bronchial epithelial cells; actives raise or lower the signal. In a few lines: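 Human primary bronchial epithelial cells (BE3C system) were dosed with chemical and TGF-b1 levels measured by ELISA at 24 h. Activity was fitted bidirectionally relative to DMSO negative control as baseline.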

Read-out in assay [6]: Transforming growth factor beta 1 (TGFb1), TGFB1 (gene 7040)
The assay can be described thus: BSK_KF3CT_TGFb1: BioMAP Diversity Plus: KF3CT Assay for Transforming growth factor beta 1 (TGFb1) Biomarker Activity (AID 2283072). The following applies: primary human keratinocytes with fibroblasts; actives raise or lower the signal. A digest of the protocol:
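Human keratinocyte plus foreskin fibroblast primary co-culture, dosed with chemical for 24 h. TGF-b1 quantified by ELISA. Activity fitted bidirectionally against DMSO negative control as baseline.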

Read-out in assay [7]: E-selectin (Homo sapiens) (UniProt P16581)
Briefly: BSK_LPS_Eselectin: BioMAP Diversity Plus: LPS Assay for Eselectin Biomarker Activity (AID 2283077). The settings on record: primary human HUVEC with PBMC; actives raise or lower the signal. A digest of the protocol:
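ELISA readout of E-selectin, 24 h post-dose, HUVEC + PBMC co-culture (LPS system). Gain or loss of signal vs DMSO baseline, bidirectional fit.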

Assay [8] is described as follows: BSK_LPS_SRB: Viability Assessment in the BioMAP Diversity Plus: LPS Assay (AID 2283079).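 Further: total protein by sulforhodamine B absorbance as a cytotoxicity measure; measured one day after compound addition; fitted in both directions against DMSO so loss or gain of signal counts.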 The settings on record: primary human HUVEC with PBMC. A digest of the protocol:
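HUVEC + PBMC co-culture, LPS-stimulated; compound 24 h. 10% TCA fix, 0.1% SRB stain, A560. Bidirectional fit vs DMSO.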

Read-out in assay [9]: Monocyte Chemoattractant Protein-1 (MCP1), CCL2 (gene 6347)
Briefly: BSK_LPS_MCP1: BioMAP Diversity Plus: LPS Assay for Monocyte Chemoattractant Protein-1 (MCP1) Biomarker Activity (AID 2283081).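 On AC50: secreted MCP-1 protein quantified by ELISA in culture supernatant.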 The settings on record: primary human HUVEC with PBMC; actives raise or lower the signal. A digest of the protocol: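 ELISA read-out of MCP-1 after 24 h chemical dosing of a human umbilical vein endothelial cell/peripheral blood mononuclear cell co-culture stimulated with LPS. Gain or loss of signal fitted relative to DMSO controls.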

Read-out in assay [10]: Macrophage colony-stimulating factor (MCSF), CSF1 (gene 1435)
The assay can be described thus: BSK_LPS_MCSF: BioMAP Diversity Plus: LPS Assay for Macrophage colony-stimulating factor (MCSF) Biomarker Activity (AID 2283083). The settings on record: primary human HUVEC with PBMC; actives raise or lower the signal. A digest of the protocol:
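HUVEC + PBMC co-culture (human primary), 24 h post-dose; M-CSF by ELISA; gain/loss of signal fitted bidirectionally vs DMSO baseline.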

Read-out in assay [11]: Tissue Factor, F3 (gene 2152)
The assay can be described thus: BSK_LPS_TissueFactor: BioMAP Diversity Plus: LPS Assay for Tissue Factor Biomarker Activity (AID 2283084). The following applies: primary human HUVEC with PBMC; actives raise or lower the signal. In a few lines:
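HUVEC/PBMC co-culture, LPS-activated; CD142 ELISA read 24 h post-dose; bidirectional curve fit vs DMSO negative control.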

Read-out in assay [12]: Vascular cell adhesion molecule 1 (VCAM1), VCAM1 (gene 7412)
The assay can be described thus: BSK_LPS_VCAM1: BioMAP Diversity Plus: LPS Assay for Vascular cell adhesion molecule 1 (VCAM1) Biomarker Activity (AID 2283086). The settings on record: primary human HUVEC with PBMC; actives raise or lower the signal. A digest of the protocol:
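Human umbilical vein endothelial cells co-cultured with peripheral blood mononuclear cells under LPS stimulation were exposed to test chemical for 24 h. VCAM-1 levels were then measured by ELISA, with bidirectional curve fitting relative to DMSO as negative control and baseline.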

Read-out in assay [13]: CD38, CD38 (gene 952)
The assay can be described thus: BSK_SAg_CD38: BioMAP Diversity Plus: SAg Assay for CD38 Biomarker Activity (AID 2283087). The following applies: primary human HUVEC with PBMC; actives raise or lower the signal. In a few lines: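 Fluorescence ELISA of cell-surface CD38 served as the read-out, with either increase or decrease fitted against DMSO controls. Cells were a human umbilical vein endothelium plus PBMC co-culture under SEB/TSST-1 stimulation, measured 24 h after dosing.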

Read-out in assay [14]: CD40, CD40 (gene 958)
The assay can be described thus: BSK_SAg_CD40: BioMAP Diversity Plus: SAg Assay for CD40 Biomarker Activity (AID 2283088). The settings on record: primary human HUVEC with PBMC; actives raise or lower the signal. A digest of the protocol:
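HUVEC/PBMC co-culture, 24 h post-dose; CD40 by ELISA, fluorescence intensity; bidirectional fit vs DMSO negative control.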

Read-out in assay [15]: CD69, CD69 (gene 969)
The assay can be described thus: BSK_SAg_CD69: BioMAP Diversity Plus: SAg Assay for CD69 Biomarker Activity (AID 2283089).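 On AC50: cell surface CD69 protein quantified by ELISA with fluorescence detection.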 The settings on record: primary human HUVEC with PBMC; actives raise or lower the signal. In a few lines:
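Primary human vascular co-culture (umbilical vein endothelium with peripheral blood mononuclear cells) exposed to test chemical for 24 h. CD69 levels quantified by fluorescence ELISA; DMSO served as negative control for bidirectional fitting.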

Read-out in assay [16]: E-selectin (Homo sapiens) (UniProt P16581)
Briefly: BSK_SAg_Eselectin: BioMAP Diversity Plus: SAg Assay for Eselectin Biomarker Activity (AID 2283091). The settings on record: primary human HUVEC with PBMC; actives raise or lower the signal. A digest of the protocol:
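E-selectin ELISA readout at 24 h post-dosing in human umbilical vein endothelial cell/PBMC co-culture; gain or loss of signal fitted relative to DMSO baseline.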

Read-out in assay [17]: Monokine induced gamma interferon (MIG), CXCL9 (gene 4283)
Briefly: BSK_SAg_MIG: BioMAP Diversity Plus: SAg Assay for Monokine induced gamma interferon (MIG) Biomarker Activity (AID 2283092). The following applies: primary human HUVEC with PBMC; actives raise or lower the signal. In a few lines:
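Endothelial cells and PBMC were co-cultured, exposed to test chemicals, and sampled 24 h later. MIG was measured by ELISA, and responses were fitted in both directions relative to DMSO.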

Read-out in assay [18]: Interleukin-8 (IL8), CXCL8 (gene 3576)
The assay can be described thus: BSK_SAg_IL8: BioMAP Diversity Plus: SAg Assay for Interleukin-8 (IL8) Biomarker Activity (AID 2283094). The following applies: primary human HUVEC with PBMC; actives raise or lower the signal. A digest of the protocol:
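Human umbilical vein endothelial cells co-cultured with peripheral blood mononuclear cells; IL-8 measured by ELISA 24 h after chemical dosing. Bidirectional concentration-response fitting used DMSO as negative control and activity baseline.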

A short description of assay [19]: BSK_SAg_Proliferation: Cell Proliferation Assessment in the BioMAP Diversity Plus: SAg Assay (AID 2283095).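 Further: relative cell number as total protein by SRB absorbance in sub-confluent culture.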 The settings on record: primary human HUVEC with PBMC. In a few lines:
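Human umbilical vein endothelial cells co-cultured with peripheral blood mononuclear cells; total protein measured by sulforhodamine B staining (0.1% SRB after 10% TCA fixation), absorbance at 560 nm, at 96 h. Bidirectional fit against DMSO baseline.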

The nature of assay [20]: BSK_SAg_SRB: Viability Assessment in the BioMAP Diversity Plus: SAg Assay (AID 2283096).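 Further: cells read one day after compound addition; hits may be either gain or loss of signal compared with DMSO.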 The settings on record: primary human HUVEC with PBMC. In a few lines:
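Human umbilical vein endothelial cells co-cultured with PBMC, read 24 h after compound dosing. Total protein measured by sulforhodamine B staining (0.1% SRB after 10% TCA fixation, absorbance 560 nm); bidirectional fit versus DMSO baseline.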

Sequence of E-selectin (Homo sapiens) (P16581 whole entry, looked up): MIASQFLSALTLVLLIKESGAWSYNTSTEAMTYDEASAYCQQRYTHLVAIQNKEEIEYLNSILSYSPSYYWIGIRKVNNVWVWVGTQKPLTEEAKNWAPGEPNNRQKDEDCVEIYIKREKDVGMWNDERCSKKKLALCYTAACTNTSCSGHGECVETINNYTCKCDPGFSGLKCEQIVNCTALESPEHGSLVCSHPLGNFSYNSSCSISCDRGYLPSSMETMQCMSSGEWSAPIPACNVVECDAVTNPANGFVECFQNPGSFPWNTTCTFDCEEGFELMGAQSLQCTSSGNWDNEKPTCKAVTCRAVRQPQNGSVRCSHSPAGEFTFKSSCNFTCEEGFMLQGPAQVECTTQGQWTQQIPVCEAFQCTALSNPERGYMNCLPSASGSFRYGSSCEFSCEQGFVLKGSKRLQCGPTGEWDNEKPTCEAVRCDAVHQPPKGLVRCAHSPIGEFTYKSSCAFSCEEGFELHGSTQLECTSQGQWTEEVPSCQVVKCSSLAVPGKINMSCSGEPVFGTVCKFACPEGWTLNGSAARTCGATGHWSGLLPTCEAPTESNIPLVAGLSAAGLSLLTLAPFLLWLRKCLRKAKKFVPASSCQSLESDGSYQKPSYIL
Sequence of human RAR-related Orphan Receptor gamma (RORg), RORC (gene 6097) (P51449 whole entry, looked up, the tested form may be a part): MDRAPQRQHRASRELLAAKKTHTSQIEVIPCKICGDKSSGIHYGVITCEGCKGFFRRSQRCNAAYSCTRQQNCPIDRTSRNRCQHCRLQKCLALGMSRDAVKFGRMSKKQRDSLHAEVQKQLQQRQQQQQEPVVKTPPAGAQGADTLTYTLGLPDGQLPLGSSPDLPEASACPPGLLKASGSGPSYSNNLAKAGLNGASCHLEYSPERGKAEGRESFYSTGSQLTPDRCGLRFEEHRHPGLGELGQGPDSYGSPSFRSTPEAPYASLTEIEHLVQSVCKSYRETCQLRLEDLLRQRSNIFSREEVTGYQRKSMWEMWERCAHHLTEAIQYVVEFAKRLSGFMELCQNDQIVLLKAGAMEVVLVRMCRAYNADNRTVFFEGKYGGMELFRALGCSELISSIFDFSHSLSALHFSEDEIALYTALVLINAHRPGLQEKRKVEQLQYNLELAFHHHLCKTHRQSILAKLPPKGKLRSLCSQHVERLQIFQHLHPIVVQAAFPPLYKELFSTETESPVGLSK

For `CC=Cc1ccc2c(c1)OCO2`, the call in assay [1] and in assay [2] was inactive.
On to `O=C(O)c1cc[c]([Hg][Cl])cc1`, for which, in [3], the molecule was called inactive.
As to `C#CC1(O)CCCCC1`, in assay [1], the outcome was inactive.
For the molecule `O=C(O)CCCc1ccc(N(CCCl)CCCl)cc1`, the result in assay [3], in assay [5], in [6], in [7] and in assay [17] was inactive. For the same molecule, the half-maximal activity concentration (AC50) was 38.9 µM (active) and 38.6 µM (active) in assay [4]; 20 µM (active) in assay [5]; 29.8 µM (active) in assay [6]; 20 µM (active) in assay [7]; 20 µM (active) in [8]; 20 µM (active) in assay [9]. Besides, the AC50 in [10] was 17.7 µM (active) and 20 µM (active); in assay [11], 20 µM (active) and 12.5 µM (active); in assay [12], 20 µM (active) and 28.3 µM (active); in assay [13] it was 26.6 µM (active) and 12.3 µM (active); in assay [14], 20 µM (active); in assay [15], 23.7 µM (active) and 20 µM (active). The AC50 in [16] was 31 µM (active) and 20 µM (active); in assay [18] it was 20 µM (active) and 10.2 µM (active); in assay [19] it was 16.4 µM (active) and 12.2 µM (active); in [20] it was 20 µM (active) and 10.3 µM (active).
Consider `O=C1C(Cl)=C(Cl)C(=O)C(Cl)=C1Cl`, for which the molecule was called inactive in [3], in [1], in assay [2] and in assay [5]. The AC50 was 4.54 µM (active) in assay [4]; 20 µM (active) in assay [6]; 30.2 µM (active) in assay [7]; 32.2 µM (active) in assay [8]; 30.8 µM (active) in [9]; 25.2 µM (active) in [10]. Further, the AC50 in assay [11] was 30.1 µM (active); in assay [12] it was 16.2 µM (active); in [13] it was 28.5 µM (active); in assay [14] it was 25.3 µM (active); in assay [15] it was 27.3 µM (active); in assay [16], 25.9 µM (active). Moreover, the half-maximal activity concentration (AC50) in [17] was 36.2 µM (active); in assay [18] it was 28 µM (active); in assay [19] it was 7.77 µM (active); in [20], 30.9 µM (active).
Regarding `COc1cc(OC)c(OC)cc1C=O`, in assay [3], the result was inactive.
On to `CN1C(=O)CCS(=O)(=O)C1c1ccc(Cl)cc1` (stereo not given), for which, in [2], the molecule was called inactive.
For `CC(C)(C)C(O)C(Oc1ccc(-c2ccccc2)cc1)n1cncn1` (stereo not given), the molecule was called inactive in assay [3], in assay [5], in assay [7], in assay [8], in assay [9] and in assay [10]. Moreover, the result in [11], in assay [12], in [13], in assay [14], in assay [15] and in assay [16] was inactive. Further, the result in [17], in assay [18], in assay [19] and in assay [20] was inactive. Besides, the AC50 in [4] was 37.6 µM (active); in assay [6] it was 20 µM (active).
